Where a chain is given by its changes, count along the chain named. Whole data set: some 5,800 sequences, median “enrichment r” near 0.68, cut for the highest 2% near 11. The sample as a whole holds a higher share of the highest values than the screen did.

For 16 molecules, binding signal results are on record in PMC12136788.

Sequences and labels used below:
T1: UNK ZnF1-6 (called full-length) (human, UniProt Q9C0B0 30-357)
T1 sequence: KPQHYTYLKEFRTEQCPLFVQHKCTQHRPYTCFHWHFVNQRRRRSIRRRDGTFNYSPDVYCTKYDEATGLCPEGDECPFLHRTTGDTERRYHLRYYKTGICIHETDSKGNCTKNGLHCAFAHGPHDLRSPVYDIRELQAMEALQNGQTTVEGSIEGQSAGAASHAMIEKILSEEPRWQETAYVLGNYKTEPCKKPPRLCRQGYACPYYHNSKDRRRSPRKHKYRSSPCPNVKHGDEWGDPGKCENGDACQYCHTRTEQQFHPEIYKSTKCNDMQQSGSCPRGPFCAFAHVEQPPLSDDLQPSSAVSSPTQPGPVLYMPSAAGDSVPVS

B1: chr4:150908776:150908877:-|CDS|ENSG00000198589|msi1|FALSE|bound_elsewhere (ssRNA)
RNA: GGGAGUUCUACAGUCCGACGAUCGUUGAUUUGUACUUAGAUUCUCUUUGUGGCAUACUAUUUAACUGUUUUUAAUUAAUUCUUAGGGUACAUUUAAAUUCAAAGCAGAAAGCGACCUUUUCCUUGCUGAGCAUCACAAACUUUCAACAGAGGAUUGAGCAUCA
B2: chr2:150470103:150470218:-|CDS|ENSG00000115963|unk|total|mutant (ssRNA)
RNA: GGGAGUUCUACAGUCCGACGAUCAUGGCCAAACAGAUUGGAGCAGCUACUUAUAUCGAAUGCUCAGCUUUACAGUCGGAAAACCGCGUCAGAGACAUUUUUCACGUUGCCACCUUGGCAUGUGUAAAUAAGACAAAUAAAAACCAACAGAGGAUUGAGCAUCA
B3: chr3:120396629:120396730:-|3pUTR|ENSG00000163430|msi1|FALSE|unique (ssRNA)
RNA: GGGAGUUCUACAGUCCGACGAUCGCCUUCAUUUCUAGGAGUGCUUUAAGAGAAACUGUAAAUGGUGCUCUGGGGCUGGAGGCUAGUAAGGAAACUGCAUCACGAUUGAAAGAGGAACAGACCCAAAUCUGAACCUCUUUUGAGCAACAGAGGAUUGAGCAUCA
B4: chr14:100883672:100883793:-|CDS|ENSG00000254656|unk|FALSE|unique (ssRNA)
RNA: GGGAGUUCUACAGUCCGACGAUCUCUAUUCCGGGUCCCUCAGCCGGAUUCCCUAGACAGUCUGAUUGUGCUCAUCCUGCAAAUAGAAGAGAAGCUGGCAGAGAGAAGAGCUAUGCUCAGGCUGCCCCCCGAGGCCCGCCCCCGCAACAGAGGAUUGAGCAUCA
B5: ENSG00000103657:stop:overlap|stop_codon|ENSG00000103657|stop_codon|NA|stop_codon (ssRNA)
RNA: GGGAGUUCUACAGUCCGACGAUCAGUUUUCUGUUGCUUUGACCAAAGAUGGUCAUGUGUAUACCUUUGGUCAAGGUGGUGAGUAGUCACUAUGACCUCCUUUCAGUAUAGAUAAUUUUCCACUUCUCUUUCAUGUGCUUUAUUCAACAGAGGAUUGAGCAUCA
B6: chr8:23842440:23842541:-|3pUTR|ENSG00000159167|msi1|total|mutant (ssRNA)
RNA: GGGAGUUCUACAGUCCGACGAUCCCAAUGCGACAAGCCGUUCAUGAGUAUUCCCCGCAAAUUUCUCUCUUUCUUCAGUUCAGCCGAUUUCCUUUUUUCUUUUCUUUUUUUUUUUUUUUUUUUUUGGCUGUGACCUCUUCAAACCAACAGAGGAUUGAGCAUCA
B7: chr8:23842440:23842541:-|3pUTR|ENSG00000159167|msi1|FALSE|unique (ssRNA)
RNA: B6 RNA with C37U, C38A, C54U, C55A, C83U, C84A
B8: chr19:582815:582998:+|CDS_3pUTR|ENSG00000172270|msi1_unk|total|mutant (ssRNA)
RNA: GGGAGUUCUACAGUCCGACGAUCUCAUACACUUCCUUCUUUUUUAAAAAAGUUGGGUUUUCUCCAUUCAGGAUUCUGUUCCUCCGGUUUUUUUCCUUCUGAAGUGUUUCACGAGAGCCCGGGAGCUGCUGCCCUGCGGCCCCGCAACAGAGGAUUGAGCAUCA
B9: ENSG00000165868:stop:overlap|stop_codon|ENSG00000165868|stop_codon|NA|stop_codon (ssRNA)
RNA: GGGAGUUCUACAGUCCGACGAUCAGCAGCCGGCCAAGCAGUUCAUGAGACAAGCUGCCUACCAGGCGGACCCUAUGGAUCUUUAGGAGUAGAUUAUGAGUUCGAAAAACUUCUGUAUAAAAUAUUUGGAGAGGAUUUUAUUGACAACAGAGGAUUGAGCAUCA
B10: ENSG00000124766:be:win_601|CDS|ENSG00000124766|bound_else_gene|NA|bound_elsewhere_windowed (ssRNA)
RNA: GGGAGUUCUACAGUCCGACGAUCUCCAAAGUGGCGGGCGGCGCGGGCGGUGGGGUUAGCAAACCGCACGCCAAGCUCAUCCUGGCAGGCGGCGGCGGCGGCGGGAAAGCAGCGGCUGCCGCCGCCGCCUCCUUCGCCGCCGAACAACAGAGGAUUGAGCAUCA
B11: ENSG00000136451:be:win_2501|3pUTR|ENSG00000136451|bound_else_gene|NA|bound_elsewhere_windowed (ssRNA)
RNA: GGGAGUUCUACAGUCCGACGAUCUCCCAAUCAGAGCCUGUUGAUAUUACAACAGGGACAGAUGUGUUAGUUGCUCACUAGAGUUUAUGUCUUAUAUUAAAUUGUAUACAGUUUUUAUUCUAACCACUAACUAGGUAGUGUAUGCAACAGAGGAUUGAGCAUCA
B12: ENSG00000136451:be:win_2551|3pUTR|ENSG00000136451|bound_else_gene|NA|bound_elsewhere_windowed (ssRNA)
RNA: GGGAGUUCUACAGUCCGACGAUCUCACUAGAGUUUAUGUCUUAUAUUAAAUUGUAUACAGUUUUUAUUCUAACCACUAACUAGGUAGUGUAUGCCCCUUCAGAACAUGCAGAGUGUAUCUUUUUUUAAAUUUCUCCUUCCGUUCAACAGAGGAUUGAGCAUCA
B13: chr7:6403584:6403671:+|3pUTR|ENSG00000136238|msi1_unk|FALSE|overlapping (ssRNA)
RNA: GGGAGUUCUACAGUCCGACGAUCUUUUCUAGUAACUAGGUGUAAAAAUCAUGUGUUGCAGCUUUAUAGUUUUUAAAAUAUUUUAGAUAAUUCUUAAACUAUGAACCUUCUUAACAUCACUGUCUUGCCAGAUUACCGACACUGCAACAGAGGAUUGAGCAUCA
B14: chr2:48379045:48379146:+|3pUTR|ENSG00000170802|unk|FALSE|unique (ssRNA)
RNA: GGGAGUUCUACAGUCCGACGAUCCCUUAUCCUCUUUUCUGAUGUAGCAUAAAAAUUGUCCCGGUUUGAGUUAUAACUGCCAGUAGAUGACCAGUCACAAGUGAACCACUUCUCAGUUGCCAAUCUUUGCUCAUAUUAAAAACACAACAGAGGAUUGAGCAUCA
B15: chr3:160434497:160434598:+|3pUTR|ENSG00000113810|msi1|FALSE|bound_elsewhere (ssRNA)
RNA: GGGAGUUCUACAGUCCGACGAUCUUUAUGAUAGGUUUAUCCGGGUACUAAAUGCAUUUCAACUUGAUAGUUUCAACUUAUGAUAGGUUUACCAGGAUGUAGUCCCACUGUUGAGGAGCAUCUAUUUAGGGGUUAAUUACUUUACAACAGAGGAUUGAGCAUCA
B16: chr12:76028505:76028606:-|3pUTR|ENSG00000139289|msi1|FALSE|unique (ssRNA)
RNA: GGGAGUUCUACAGUCCGACGAUCAAGUCUUGGUCAGUAUUUUUCCAGCAUUUAAAUUGAAACGGUCAGUAUUAGACCACUGCUAGGUUAUGUAGUCAAGAAAUAAAAAUAGAAUUACAUGCUACAGAUGUCUUUAUUCUCCUUCAACAGAGGAUUGAGCAUCA

This test addresses T1, UNK ZnF1-6 (called full-length). Put plainly: nsRBNS (natural sequence RNA bind-n-seq); RBNS binding buffer (assumed for nsRBNS): 25 mM Tris pH 7.5, 150 mM KCl, 3 mM MgCl2, 0.01% Triton X-100, 500 ug/ml BSA, 20 U/ml SUPERase-In, 4 C; UNK is unkempt and MSI1 is Musashi-1; names of the RNAs are library labels; protein concentration not given here; high values mean tight binding.
In turn, B1 registered a binding signal of 3.69 enrichment R. Take B2: the binding signal is 0.384 enrichment R. In the case of B3, the binding signal is 0.489 enrichment R. The figure for B4 is 0.977 enrichment R.

Turning to B5, the binding signal worked out at 0.846 enrichment R. With B6 the figure was 3.66 enrichment R; with B7, 28.9 enrichment R; with B8, 0.504 enrichment R. The figure for B9 is 0.728 enrichment R.

On to B10, for which the binding signal amounted to 0.449 enrichment R. For the molecule B11, the binding signal was found to be 12.3 enrichment R. The figure for B12 is 11.6 enrichment R; for B13 it is 3.16 enrichment R; for B14 it is 0.685 enrichment R. For the molecule B15, the binding signal was determined as 2.3 enrichment R.

Molecule B16 yielded a binding signal of 0.83 enrichment R.
